# In PubChem BioAssay AID2588 (National Center for Advancing Translational Sciences (NCATS), 2010):
# Inconclusive results are not listed. Values without a mark were called inactive. Active and inactive are the calls of the source. Calls follow the shape of the dose curve; as a rule, active = well fitted inhibition curve with a large enough effect; inconclusive = small, poorly fitted or top-dose-only effect, or effect the other way; inactive = flat fitted curve, though single readings scatter.
# Molecular target: Lysosomal acid glucosylceramidase (Homo sapiens) (UniProt P04062)
# Assay: qHTS Assay for Inhibitors and Activators of N370S glucocerebrosidase as a Potential Chaperone Treatment of Gaucher Disease: Activity in Non-Mutant Spleen Homogenate Using a Red Fluorescent Substrate
# Settings: red fluorogenic substrate GCase activity; series mostly up to 50.2 µM; activity change, negative = inhibition: at the top concentration
# Description: NIH Chemical Genomics Center [NCGC]
# NIH Molecular Libraries Probe Production Centers Network [MLPCN]
# Assay Submitter (PI): Wei Zheng
# Glucocerebrosidase (GC) catalyzes the hydrolysis of beta-glucocerebroside to glucose and ceramide in lysosomes. Mutations in the glucocerebrosidase gene result in Gaucher disease, an autosomal recessive lysosomal storage disorder. Many of the mutations encountered in patients with Gaucher disease are missense alterations that may cause misfolding, decreased stability and/or mistrafficking of this lysosomal protein. […] These inhibitors include iminosugar analogs and three non-iminosugar inhibitors identified from a previous HTS of 62,000 compounds with the wild type recombinant enzyme. However, the enhancement of enzyme activity by the chaperone action of an enzyme inhibitor must be balanced against the direct inhibition of the enzyme. An enzyme activator could also function as a chaperone by binding to the enzyme and helping to correct its misfolding and mistrafficking. While activators for GC have not yet been identified, they may have better therapeutic potential than inhibitors. Therefore the discovery and development of chemical activators may provide a new strategy for the chaperone therapy.
# We have optimized a new assay using N370S mutant GC derived from the spleen of a Gaucher patient. […] In addition, the MLPCN compound library has expanded, which increases the chance of finding new and better probes.
# This confirmation assay tests for compound activity in spleen homogenate containing wildtype enzyme using an alternate resorufin-based substrate.
# NCGC Assay Protocol Summary:
# This is a fluorogenic enzyme assay with resorufin-beta-D-glucopyranoside as the substrate and wildtype glucocerebrosidase from human spleen homogenate as the enzyme preparation. Upon the hydrolysis of this fluorogenic substrate, the resulting product, […] which can be detected by a standard fluorescence plate reader. Data were normalized to the controls for basal activity (without enzyme) and 100% activity (with enzyme). The AC50 values were determined from concentration-response data modeled with the standard Hill equation.
# Assay buffer: 50 mM citric acid (titrated with potassium phosphate to pH 5.0), 100 mM potassium chloride, 10 mM sodium chloride, 1 mM magnesium chloride, 0.01% Tween-20.
# 1536-well assay protocol:
# (1) Add 2 ul/well of spleen homogenate (27 ug final)
# (2) Add 23 nL compounds in DMSO solution. The final titration was 0.5 nM to 58 uM.
# (3) Add 2 ul of substrate (1 mM final)
# (4) Incubate at 37C for 40 min.
# (5) Add 2 ul stop solution (1M NaOH and 1M Glycine mixture, pH 10)
# (6) Detect the assay plate in a ViewLux plate reader (PerkinElmer) with Ex=365 nm and Em=440nm.
# Keywords: Glucocerebrosidase, beta-glucosidase, Gaucher Disease, pharmacological chaperone, chaperone therapy, high throughput screening, glucocerebrosidase inhibitor, MLSMR, MLSCN, NIH Roadmap, qHTS and NCGC
# Sequence of Lysosomal acid glucosylceramidase (Homo sapiens) (P04062 whole entry, looked up): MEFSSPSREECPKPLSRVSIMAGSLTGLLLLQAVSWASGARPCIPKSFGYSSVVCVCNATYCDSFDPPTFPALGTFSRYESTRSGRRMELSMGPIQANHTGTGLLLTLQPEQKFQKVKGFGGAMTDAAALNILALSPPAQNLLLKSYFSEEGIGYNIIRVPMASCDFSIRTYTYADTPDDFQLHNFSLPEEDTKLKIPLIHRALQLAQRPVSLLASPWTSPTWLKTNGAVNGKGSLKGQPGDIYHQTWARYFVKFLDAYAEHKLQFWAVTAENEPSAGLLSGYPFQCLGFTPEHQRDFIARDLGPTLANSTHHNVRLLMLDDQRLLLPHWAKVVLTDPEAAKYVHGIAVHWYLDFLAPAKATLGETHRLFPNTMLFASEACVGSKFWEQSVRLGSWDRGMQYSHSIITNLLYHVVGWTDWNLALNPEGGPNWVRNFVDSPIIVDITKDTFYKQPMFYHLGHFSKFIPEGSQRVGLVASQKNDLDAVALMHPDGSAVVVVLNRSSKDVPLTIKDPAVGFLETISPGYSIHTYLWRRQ
SMILES,Potency,"activity change, negative = inhibition"
COc1ccc(S(=O)(=O)N2CCN(c3nc(-c4cccs4)nc4ccccc34)CC2)cc1,0.355 µM (active),–
Cc1ccc(-c2nc(N3CCN(S(=O)(=O)c4ccc(F)cc4)CC3)c3ccc(Cl)cc3n2)cc1,–,-14.4%
CC(C)(C)C(=O)OCCNc1nc(-c2ccccc2)nc2ccccc12,2.24 µM (active),–
CN(c1ccc(C(=O)Nc2nccs2)cc1)S(=O)(=O)c1ccccc1,35.5 µM (active),–
O=S(=O)(c1ccccc1)N1CCN(c2nc(-c3ccc(F)cc3)nc3cc(Cl)ccc23)CC1,–,6.43%
O=C(Nc1cnn(Cc2ccc(F)cc2)c1)c1cnn2c(C(F)F)cc(-c3ccccc3)nc12,–,23.4%
COc1cc2c(cc1NC(=O)COC(=O)[C@@H](NC(=O)c1ccccc1)C(C)C)oc1ccccc12,–,21.1%
CC1(C)CC(=O)C2=C(C1)c1c(ccc3ccccc13)NC2c1ccc(Br)o1 (stereo not given),–,-13.8%
O=S(=O)(c1ccc(Cl)cc1)N1CCN(c2nc(-c3cccc(Br)c3)nc3ccccc23)CC1,–,-11%
CCOC(=O)c1ccc(S(=O)(=O)N2CCN(c3nc(-c4cccs4)nc4ccccc34)CC2)cc1,0.794 µM (active),–
O=S(=O)(c1ccccc1F)N1CCN(c2nc(-c3cccs3)nc3ccccc23)CC1,0.501 µM (active),–
O=S(=O)(c1ccccc1C(F)(F)F)N1CCN(c2nc(-c3cccs3)nc3ccccc23)CC1,0.224 µM (active),–
O=C(Nc1ccccc1)c1ccc(NS(=O)(=O)c2ccccc2)cc1,–,4.74%
COc1cc(OC)c2c(N)c(C#N)c(C(F)(F)C(F)(F)F)nc2c1,–,-0.154%
COc1cccc(CN(C)c2nc(-c3cccs3)nc3ccccc23)c1,2 µM (active),–
O=S(=O)(c1ccc(Br)cc1)N1CCN(c2nc(-c3cccs3)nc3ccccc23)CC1,0.794 µM (active),–
O=C(/C=C/c1ccc(O)cc1)c1ccc(O)cc1O,3.98 µM (active),–
COc1ccc(-c2nc(N3CCN(S(=O)(=O)c4ccc(F)cc4)CC3)c3ccccc3n2)cc1,–,-9.76%
Cc1cc(C)n2ncc(C(=O)Nc3ccc(Cl)c(Cl)c3)c2n1,–,17.2%
O=S(=O)(c1cccc(Cl)c1)N1CCN(c2nc(-c3cccs3)nc3ccccc23)CC1,1.26 µM (active),–
